# A selection: hits, their analogues and other compounds. The true share with any hit is near 14%.
# 4MU fluor = qHTS Assay for Spectroscopic Profiling in 4-MU Spectral Region; 59,000 compounds, 11% hits; compound autofluorescence, 340/450 nm, 4-MU equivalents; stronger effect = higher value; max dye-equivalent concentration, M; in the data active = max dye-equivalent concentration above about 10 nM; inconclusive = mostly about 1.1 nM to 9.6 nM
#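 Intrinsic fluorescence at 340/450 nm (ex/em) was read after 15 min at room temperature in pH 8.0, 100 mM Tris. Each compound concentration expressed as 4-MU-equivalent concentration from a six-point 4-MU standard series on each plate.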
# CRE-bla Fsk = Cell signaling CRE-BLA (Fsk stim). CHO CRE-bla reporter (cAMP response element driving beta-lactamase), forskolin EC10, beta-lactamase ratio. Potency, µM (top dose mostly 38.2 µM), inactives show top-dose activity change, negative = inhibition, actives largely listed as activators. 71,000 compounds, 2.5% hits; active = well fitted activation curve with a large enough effect in the signal ratio, with a control signal flat, not every such curve was filed as active; inconclusive = small, poorly fitted or top-dose-only effect, or effect the other way, or a change in a side signal; the % refers to the signal ratio; note: potency is the fitted concentration of half-maximal effect; % of control where 0% means no effect
#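 qHTS titration format; CRE-bla CHO reporter; stimulus EC10 NKH 477, a water-soluble forskolin. Read: CCF4 460/530 nm ratio. Potency expressed as AC50 for activators or inhibitors.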
# A350 fluor = qHTS Assay for Spectroscopic Profiling in A350 Spectral Region. max dye-equivalent concentration, M. 59,000 compounds, 11% hits. AID 590, 2007. Compound autofluorescence, 340/450 nm, Alexa 350 dye-equivalents; stronger effect = higher value; in the data active = max dye-equivalent concentration above about 10 nM; inconclusive = mostly about 1.1 nM to 9.6 nM
# HADH2 inhib = qHTS Assay for Inhibitors of HADH2 (Hydroxyacyl-Coenzyme A Dehydrogenase, Type II); 3-hydroxyacyl-CoA dehydrogenase type-2 (Homo sapiens), Q99714; recombinant HADH2, NADH fluorescence, beta-hydroxybutyryl-CoA; Potency, µM (top dose mostly 57.1 µM), without a hit: at the highest dose activity change, negative = inhibition, hits mostly inhibitors; 73,000 compounds, 3.4% hits; AID 886, 2007; note: potency is the fitted concentration of half-maximal effect; % is set by controls: 0 for no effect and ±100 for the full control effect; nearly all actives have a fitted effect of over 60% in size
# Target sequence (Q99714 whole entry, looked up, one chain of several): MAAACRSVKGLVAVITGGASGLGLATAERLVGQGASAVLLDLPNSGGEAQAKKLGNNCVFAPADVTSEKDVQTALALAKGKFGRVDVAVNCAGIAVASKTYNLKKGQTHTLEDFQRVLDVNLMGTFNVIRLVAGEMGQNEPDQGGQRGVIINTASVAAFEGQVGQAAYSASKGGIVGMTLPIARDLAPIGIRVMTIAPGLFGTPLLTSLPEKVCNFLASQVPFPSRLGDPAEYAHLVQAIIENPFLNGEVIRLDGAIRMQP
#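 Activity measured as NADH fluorescence gain (360/450 nm), taken as the change between first and last reads of a 4-min kinetic run. Conditions: pH 9.0 Tris buffer, 20 nM E. coli-expressed His-tagged enzyme, 1 mM NAD+, 90 uM beta-hydroxybutyryl-CoA; 15-min compound preincubation.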
# HSD17B inh = qHTS Assay for Inhibitors of HSD17B4, hydroxysteroid (17-beta) dehydrogenase 4. 3-hydroxyacyl-CoA dehydrogenase type-2 (Homo sapiens), Q99714. Potency, µM (series often up to 57.1 µM), without a hit: top-dose activity change, negative = inhibition, usual class: inhibitors. recombinant HSD17B10, NADH fluorescence kinetic. 75,000 compounds, 7.6% hits. AID 893, 2007;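 note: the protocol describes HADH2 (HSD17B10) and not the HSD17B4 of the title; potency is the fitted concentration of half-maximal effect; % is set by controls: 0 for no effect and ±100 for the full control effect; nearly all actives have a fitted effect of over 70% in size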
#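 Enzyme plus compound, 15 min room temperature; substrate mix added (NAD+ 1 mM, beta-hydroxybutyryl-CoA 90 uM final); plates read kinetically for NADH fluorescence. HADH2 was His-tagged, E. coli-derived, 20 nM.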
# AID923 = qHTS Assay for Allosteric/Competitive Inhibitors of Caspase-1: Spectroscopic Profiling in AFC Spectral Region; compound fluorescence, AFC spectral region (405/520 nm); Potency, µM (doses to about 57.5 µM), inactives show top-dose fluorescence increase, actives largely listed as activators; 75,000 compounds, 1.1% hits; note: potency is the fitted concentration of half-maximal effect; 0% is about no effect
#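 Baseline compound fluorescence (AFC region, 405 nm ex/520 nm em) taken from the intercept of kinetic reads with 50 nM caspase-1 and 5 uM Ac-WEHD-AFC; normalized to an on-plate AFC standard curve; compounds titrated up to 57 uM.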
# * = called active by the depositor; i = inactive; ? = inconclusive; / = no result given; [ ] = dose if it differs, or a comment. Unless noted, calls come from the whole dose curve; as a rule, active = well fitted curve in the direction sought with a large enough effect; inconclusive = small, poorly fitted or top-dose-only effect, or another doubt; inactive = no such curve, though single readings can be large; an effect the other way counts as inactive or inconclusive.
SMILES,4MU fluor,CRE-bla Fsk,A350 fluor,HADH2 inhib,HSD17B inh,AID923
CCOc1ccc(-c2nnn(CC(=O)c3cc(OC)ccc3OC)n2)cc1,3.7e-07M*,0%,3.5e-07M*,?,6.3µM*,2%
CN(C)/C=N/c1c(C#N)cnn1-c1ncnc2sc(-c3ccccc3)cc12,4.9e-08M*,25%,4.4e-08M*,3%,?,4%
CC[C@H](C)[C@H](NC(=O)OCC1c2ccccc2-c2ccccc21)C(=O)O,/,/,/,/,?,-4%
Cc1cc(N2CCN(C)CC2)nc2ccc(NC(=O)CCC(=O)NCc3ccco3)cc12,4.3e-07M*,6%,4e-07M*,32µM*,20µM*,3%
Cc1cc(N(C)C)c(C#N)c(N2CCOCC2)n1,i,?,i,1%,-21%,2%
N#CC1=C(N)N(c2ccc(Br)cc2)C2=C(C(=O)CCC2)C1c1cccnc1 (stereo not given),?,-12%,?,-5%,-8%,1%
C=CCNC(=O)c1cc([N+](=O)[O-])cc2c(=O)[nH]c(Nc3ccc(Cl)c(Cl)c3)nc12,/,/,/,?,13µM*,2%
CCc1nnc(NC(=O)CSc2nnc(-c3ccccc3OC)n2-c2ccccc2)s1,i,7%,i,-9%,-4%,-1%
CO[C@H]1[C@@H](OC(N)=O)[C@H](O)[C@@H](Oc2ccc3c(O)c(NC(=O)c4ccc(O)c(CC=C(C)C)c4)c(=O)oc3c2C)OC1(C)C,3e-07M*,-13%[17.1 µM],2.7e-07M*,10%[25.6 µM],-1%[25.6 µM],11%[25.7 µM]
Cc1c(=O)n(OCc2ccccc2F)c2ccccc2[n+]1[O-],4.5e-08M*,?,4.1e-08M*,-11%,-26%,2%
S=C([S-])NCCNC(=S)[S-].[Zn+2],/,-21%,/,4µM*,5µM*,0%
CCSc1nc2n(n1)C(c1cccc(F)c1)C1=C(CCCC1=O)N2 (stereo not given),6.3e-08M*,22%,7.7e-08M*,?,?,2%
CCC1=C(OC(=O)N(CC)CC)N2C(=O)OC(=NCCc3c[nH]c4ccccc34)[C@]2(C)[C@H]2C1=CC[C@H]1C(=O)N(C)C(=O)[C@H]12,/,/,/,/,-5%,1%
COc1ccccc1-c1cc(Nc2ccc(F)cc2)ncn1,i,?,i,9%,?,5%
O=C(CSc1nc2c(sc3ccccc32)c(=O)n1CCO)NCC1CCCO1 (stereo not given),?,16%,?,-1%,11%,0%
CCOC(=O)C1=C(N)n2c(s/c(=C\c3cccnc3)c2=O)=C(C#N)C1c1cccnc1 (stereo not given),i,4%,i,-5%,3%,0%
CC(C)(C)c1cc(C(=O)/C=C/c2ccc(C(=O)O)cc2)cc(C(C)(C)C)c1,/,/,/,?,?,-1%
COc1ccc(Oc2coc3cc(OC(=O)N4CCOCC4)ccc3c2=O)cc1,i,1%,i,6%,-1%,-1%
CC1=Nc2ncnn2C(c2ccccc2)/C1=N\O (stereo not given),1.4e-08M*,?,1.6e-08M*,-13%,-12%,3%
COC(=O)c1c(NC(=O)c2nn(C)cc2Cl)sc2c1CCCC2,2.4e-07M*,/,2.8e-07M*,/,/,/
CCOC(=O)c1c(C)nc2c(C#N)cnn2c1C,?,?,?,?,32µM*,0%
N#Cc1nc(-c2cccs2)oc1N1CCOCC1,3.5e-06M*,?,4.5e-06M*,3.2µM*,13µM*,-2%
CC(=O)Nc1nonc1NC(=O)CSc1nc2ccccc2o1,i,?,i,11%,-8%,1%
CCOC(=O)Cc1c(C)nc2c(-c3cccc(Br)c3)c[nH]n2c1=O,/,-16%,/,25µM*,32µM*,-1%
NCCC[C@H](N)CC(=O)N[C@H]1CNC(=O)[C@@H]([C@@H]2C[C@H](O)N=C(N)N2)NC(=O)/C(=C/NC(N)=O)NC(=O)[C@@H](CO)NC(=O)[C@@H](CO)NC1=O,i,1%[17.1 µM],i,-1%[25.6 µM],-2%[25.6 µM],1%[25.7 µM]
SMILES,4MU fluor,CRE-bla Fsk,A350 fluor,HADH2 inhib,HSD17B inh,AID923
COc1ccccc1-c1nccc(NC2CCNCC2)n1,i,-7%,i,7%,13%,1%
CCC(C)c1ccc2oc(-c3ccc(NC(=O)c4ncn[nH]4)cc3)nc2c1 (stereo not given),5.8e-08M*,?,6.2e-08M*,32µM*,25µM*,-2%
CC(=O)c1cc2c(cc1NC(=O)CCCC(=O)O)OCO2,1.8e-08M*,?,1.9e-08M*,-13%,-25%,1%
Cc1cccc(NS(=O)(=O)c2cccc3cccnc23)n1,/,-5%,/,-11%,8%,-1%
O=c1c2ccccc2nc(COc2ccccc2)n1/N=C/c1ccco1,i,?,i,-4%,9%,1%
O=c1c2c3nc4ccccc4nc3n(/N=C/c3ccco3)c2ncn1CCC1=CCCCC1,?,?,1.1e-08M*,-5%,?,6%
O=C(NCc1ccco1)c1cc2cc3ccc(Cl)cc3nc2o1,?,2µM*,?,-11%,?,2%
COC(=O)c1ccc(=O)n(Cc2ccco2)c1,6.6e-08M*,/,7.2e-08M*,/,/,/
O=C(Cc1ccccc1)Nc1cccc(N2CCCC2)c1,i,-5%,i,-6%,-9%,-1%
N#Cc1c(N)nc(SCC(=O)NCCc2ccccc2)c(C#N)c1-c1cccs1,4.6e-07M*,/,5e-07M*,/,/,/
O=C(N/N=C\c1ccc2c(c1)CCC2)c1ccccc1O,i,-5%[7.6 µM],?,-6%[11.4 µM],1%[11.4 µM],4%[11.5 µM]
CCOC(=O)c1c(N)sc2c(NC(C)=O)cccc12,1.8e-08M*,27%,2.4e-08M*,-3%,1%,1%
Cc1nc2cc(-c3cccc(F)c3)nn2c(N2CCOCC2)c1C,i,2%,i,9%,5%,-2%
Cc1nn2c(N3CCCC3)cc(C(C)C)nc2c1-c1ccccc1,3.6e-07M*,?,3.2e-07M*,?,32µM*,-2%
O=c1n(-c2ccccc2)c(=O)n(Cc2ccccn2)n1Cc1ccccn1,i,-3%,i,-6%,6%,1%
COc1ccc2cc3cc(C(=O)NCC4CCCO4)oc3nc2c1 (stereo not given),8.6e-06M*,?,8.2e-06M*,3.2µM*,16µM*,3%
Fc1ccc2c(c1)[C@H]1OCC[C@H]1[C@@H](c1ccco1)N2,2.5e-07M*,?,2.8e-07M*,?,32µM*,2%

# Bioassay records (PubChem)
